SSB-PriA inh = K. pneumoniae PriA-SSBct interaction inhibition | AlphaScreen SSBct-PriA binding, biotinylated peptide | 0.6% of 430,000 active | inhibition, % at 33 µM; in the data active = inhibition mostly above about 37%, no sharp cut-off; inactive = mostly below about 20%;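 note: plate controls were negative control peptide for no effect and reference peptide for full effect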
Sa ugtP lethal = kills S. aureus RN4220 lacking UgtP. S. aureus RN4220 ugtP deletion, OD600 growth, 16 h. growth inhibition, % (test concentration not listed). 0.54% of 330,000 active; in the data active = growth inhibition above about 68%;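 note: plate controls were untreated wells for no effect and antibiotic for full effect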
Sa RN4220 lethal = kills Staphylococcus aureus RN4220; S. aureus RN4220 growth, OD600, 16 h; inhibition, % (test concentration not listed); 0.33% of 330,000 active; in the data active = inhibition above about 85%;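 note: plate controls were untreated cells for no effect and reference antibiotic for full effect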
MazF activator = increases E. coli MazEF RNase cleavage of RNA. P0AE70. 0.32% of 350,000 active. activation, % at 20 µM. FAM/BHQ RNA-DNA oligo cleavage fluorescence, 5 h; in the data active = activation above about 50%
Target sequence (P0AE70 whole entry, looked up): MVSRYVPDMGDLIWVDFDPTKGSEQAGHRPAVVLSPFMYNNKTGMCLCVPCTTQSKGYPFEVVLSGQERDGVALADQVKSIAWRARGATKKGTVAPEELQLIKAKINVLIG
BJeLR viability = BJeLR cell viability loss; BJeLR (HRASV12) viability, CellTiter-Glo ATP luminescence, 48 h; inhibition, % (no concentration beside the values); 0.17% of 300,000 active; AID 1554; in the data active = inhibition above about 50%
* marks the source's active call; other numbers are inactive results; i = inactive; / = not tested or not shown; + = active, no number. This is a sample that favours compounds with a hit; in the whole collection about 1.2% have one here.

SMILES	SSB-PriA inh	Sa ugtP lethal	Sa RN4220 lethal	MazF activator	BJeLR viability
NC(C(=O)NC1C(=O)N2C(C(=O)O)=C(Cl)CSC12)c1ccccc1 (stereo unspecified)	/	100*	100*	/	/
Cc1ccc2nc(SCC(=O)Nc3oc(C)c4c(C)n[nH]c(=O)c34)[nH]c2c1	6	-1	0	-4	/
Cc1ccc([N+](=O)[O-])cc1N(CC(=O)Nc1ccc(S(=O)(=O)Nc2cccc(C(F)(F)F)c2)cc1)S(C)(=O)=O	-2	78	88*	-15	-5
CCCCCCCCCCn1c2c(c(=N)c3c1CCC3)CCC2	2	100*	100*	-24	56*
COc1ccc(C)cc1NC(=O)C(=O)NCC(c1ccc2c(c1)CCN2C)N(C)C (stereo unspecified)	53*	/	/	/	/
CCN1CCN(CCCNC(=O)CNC(=O)c2nn(-c3ccc(OC)cc3)c(=O)c3ccccc23)CC1	-2	2	0	-3	14
CCCC(CNC(CNC)C(C)CC)NCCc1cc(C(F)(F)F)cc(C(F)(F)F)c1 (stereo unspecified)	/	-4	-3	/	/
Cc1ccc(C(OCC(O)CN2CCCCC2CO)c2ccccc2)cc1 (stereo unspecified)	-13	1	-2	8	1
O=[N+]([O-])c1ccc(NC2CCN(Cc3ccccc3)CC2)c2ccncc12	9	12	3	58*	-2
C/C(CC(=O)Nc1cccc2c1CCCC2)=N\NC(=O)COc1ccccc1	/	/	/	-2	2
CCOc1cccc(C(=O)NC(=S)Nc2ccc(N3CCN(CC)CC3)cc2)c1	24	94*	2	0	2
O=C(O)c1ccc(=O)[nH]n1	41*	/	/	/	/
CCN1/C(=C\C=C\C2=[N+](CC)c3ccccc3C2(C)C)C(C)(C)c2ccccc21	-14	100*	100*	i	88*
COc1ccc(C(=O)N/C(=C\c2ccco2)C(=O)NCCCn2ccnc2)cc1	-1	0	4	-1	5
NC1C2CN(c3nc4c(cc3F)c(=O)c(C(=O)O)cn4-c3ccc(F)cc3F)CC12 (stereo unspecified)	-2	98*	100*	2	7
COC(=O)N1CCc2ccc(Br)cc2C1C(=O)NCc1nc2ccccc2[nH]1 (stereo unspecified)	-14	/	/	/	/
COC(=O)NC(C)N1C(=O)C2C3C=CC(C3)C2C1=O (stereo unspecified)	-20	12	1	7	-3
CC(=O)NCCc1nc2ccccc2n1Cc1ccccc1	97*	1	3	2	3
COc1cc(O)c(CC=C(C)C)c(O)c1C(=O)CCc1ccc(O)cc1	-3	92*	73	12	-7
NNC(=O)CSc1cccc2cccnc12	4	4	-1	-4	4
Cc1c(NC(=O)c2cccc(F)c2)c(=O)n(-c2ccccc2)n1C	0	-2	1	4	-4
CCCCCN1C=CC(=C2C(=O)c3ccccc3C2=O)C=C1	2	5	5	0	51*
COC(=O)C(O)(c1ccc(NC(=S)NC(=O)c2ccc(Cl)cc2Cl)cc1)C(F)(F)F (stereo unspecified)	7	86*	5	3	-4
Cc1ccc(CC(=O)Nc2nnc(-c3ccco3)o2)c(C)c1	41*	/	/	/	/
CCOc1cc(C=O)ccc1O	-4	10	1	9	/
SMILES	SSB-PriA inh	Sa ugtP lethal	Sa RN4220 lethal	MazF activator	BJeLR viability
CCOC(=O)c1c(NS(=O)(=O)c2ccc(Br)cc2)sc2c1CCC2	1	98*	112*	-5	7
COc1ccc(C(=O)c2ccc3oc(-c4ccc(OC)cc4)c(-c4ccc(O)cc4)c3c2)cc1	-15	/	/	-5	/
CCCN1CCCc2cc(CCNS(=O)(=O)CCc3ccccc3)ccc21	71*	/	/	/	/
O=C(COc1ccc(F)cc1)Nc1c(C(=O)Nc2ccc([N+](=O)[O-])cc2)oc2ccccc12	-3	/	/	/	/
O=C(NC1CCCC1)c1ccc(COCC(F)(F)F)o1	-3	3	0	3	6
O=C(NCc1cccnc1)c1ccc(NC(=O)c2ccc(Br)cc2)cc1	-7	-4	1	8	78*
O=C(N1CCC(Oc2ncccc2Br)CC1)C1(c2ccccc2)CCOCC1	-27	/	/	/	/
COc1cccc(-c2nc(=S)c3c(n2Cc2ccco2)CCCC3)c1	5	85*	-3	-8	-15
CCOc1ccccc1N1CCN(C(=O)c2c(CC)noc2C)CC1	2	2	4	-1	-4
CC1=C(C(=O)O)N2C(=O)C(NC(=O)c3nn(C)c(C)c3Cl)C2SC1 (stereo unspecified)	-7	23	19	-1	3
Cc1cc(C)c2nc(NC(=O)c3ccc([N+](=O)[O-])o3)sc2c1	-6	99*	8	10	-13
Cc1cccc(NS(=O)(=O)c2ccc(-c3cnc(C4CC4)o3)cc2)c1C	1	-13	6	0	53*
CCCC(=O)NCCc1ccc2c(c1)CCCN2CCC	28	/	/	/	/
CC1CCc2oc3c(cc(NS(=O)(=O)c4cccs4)c4ccccc43)c2C1 (stereo unspecified)	22	/	/	/	/
CC(=O)NC(=S)Nc1sc2c(c1C#N)CCCCC2	21	2	6	-4	7
O=C(CCc1nnc(-c2ccccc2)o1)NCc1c(F)cccc1F	-6	6	3	-7	6
O=C(N/N=C/C=C/c1ccccc1)c1cccc(Br)c1	/	/	/	53*	4
CC1(C)CNc2cc(N)ccc2S1	74*	-11	5	36	0
COc1cc2nc(N3CCNCC3)nc(N)c2cc1OC	46*	10	8	-3	3
COc1ccc(C(=O)NN=Cc2ccc(OC)c(OS(=O)(=O)c3ccccc3)c2)cc1	-9	-13	-3	/	/
CCCCCCCCCn1c2c(c(=N)c3c1CCC3)CCCC2	9	100*	100*	-20	47
Cc1ccc(N(C(=O)CCl)C(C(=O)NC2CCCCC2)c2cccnc2)cc1C (stereo unspecified)	-4	-4	16	15	101*
Cc1ccc(CS(=O)Cc2ccc(C(=O)N3CCN(c4cccc(C)c4C)CC3)o2)cc1 (stereo unspecified)	/	/	/	4	/
O=C(N/N=C/c1cccc2cccnc12)c1ccccc1Br	+	/	/	/	/
O=C1Nc2ccccc2/C1=C\C(=O)c1ccccc1	1	98*	98*	7	32
SMILES	SSB-PriA inh	Sa ugtP lethal	Sa RN4220 lethal	MazF activator	BJeLR viability
COc1ccc(Cl)cc1C(=O)C1CCCN(Cc2cnc(N3CCOCC3)s2)C1 (stereo unspecified)	-4	-2	1	-4	9
CC1=C(C(N)=O)C(c2cccnc2)n2nc(-c3cccc(C)c3)nc2N1 (stereo unspecified)	-13	-2	0	4	-4
Cc1cc(-c2nnc(SCC(=O)Nc3nccs3)o2)no1	78*	4	2	12	-11
CC(C)c1ccc(NC(=O)CSc2cccc3cccnc23)cc1	41	/	/	/	/
Cc1cccc(NC(=O)/C(=C\c2cccs2)NC(=O)c2ccccc2)c1	7	-11	-7	59*	9
CCCN1CCN(CCCNC(=O)CN2C(=O)C(CC)Oc3ccccc32)CC1 (stereo unspecified)	-9	-3	5	-1	2
COc1ccccc1CNc1ccc(CNc2ncn[nH]2)cc1	7	1	8	3	-11
CC1=C(C(=O)OCc2ccccc2)C(c2ccc(Cl)cc2)NC(=O)N1C (stereo unspecified)	-10	-1	2	-6	-13
Cc1cc(C)c2nc3s/c(=C/c4ccc5c(c4)n(C)c(=O)n5C)c(=O)n3c2c1	/	/	/	/	-9
Cc1csc(C(C#N)C(=O)c2cc3ccccc3o2)n1 (stereo unspecified)	8	79	84*	2	6
